# Test system: TLK2
# Conditions: concentration: 1 μM, replicates: in singlicate; n = 1
# 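Also: KINOMEscan kinase panel screen.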
row,Structure (SMILES),%Inh [%]
1,CC1=C(C(=O)Nc2cc3cn[nH]c3cc2F)C(c2ccc(C(F)(F)F)cc2)CC(=O)N1 (stereo not drawn) [GSK429286],0
2,COC(=O)c1c(-c2ccccc2)c2cc(OC)ccc2c(=O)n1Cc1ccccc1,0
3,O=C(O)COc1ncnc2cc(-c3ccc4[nH]ncc4c3)sc12,0
4,Nc1nc(-c2nccs2)c(-c2ccnc3ccccc23)s1 [GW693542],0
5,Cn1cncc1-c1ccc2ncnc(Nc3ccc(OCc4ccccc4)cc3)c2c1 [GW320571],0
6,O=C(Nc1ccc2c(c1)OCO2)NC1CCN(c2ccnc(Nc3ccc(F)cc3)n2)C1 (stereo not drawn) [GSK1379724],0
7,Cc1ccccc1-n1cnc2c(N)ncnc21 [SKF-97510],7
8,Cn1ccc2ncnc(Oc3ccc(NC(=O)Nc4ccccc4)cc3)c21,0
9,O=C1NC(=O)C(N2CCc3ccccc32)=C1c1ccccc1Cl [SB-373598],4
10,O=C(Nc1ccccc1)Nc1cccc(Oc2ccc3nccn3n2)c1,0
11,Nc1ncnc2[nH]c(-c3ccccc3)nc12 [AH5015],0
12,CS(=O)(=O)c1ccc(-c2c(-c3ncn[nH]3)sc(N3CCOCC3)c2C#N)cc1,0
13,Cc1c(O)cccc1Nc1ccnc2ccc(C(F)(F)F)cc12.Cl [GW466413],0
14,CS(=O)(=O)c1ccc(-c2nc3n(c2-c2ccncc2)CCC3)cc1 [SKF-105942],0
15,Cc1cc(NCC(c2ccccc2)c2ccccc2)nc(NCc2ccc(C(F)(F)F)cc2)n1 [GW497681],0
16,Cl.NC(=O)c1cccc(Nc2nccc(Nc3ccc(Oc4cccc(Cl)c4)c(Cl)c3)n2)c1 [GW659008],0
17,CC(C)(C)c1ccc(C(=O)Nc2cn3cc(Cl)ccc3n2)cc1,0
18,O=c1cc(N2CCOCC2)nc2n(Cc3cccc(Cl)c3Cl)ccn12 [GSK2286295],0
19,CCCc1ccc(S(=O)(=O)NC2CCN(c3ccnc(Nc4ccc(F)cc4)n3)C2)cc1 (stereo not drawn) [GSK1379715],0
20,O=S(=O)(c1ccc(-c2ccnc3[nH]ccc23)cc1)N1CCCC1 [GSK846226],19
21,COc1ccc(C2=C(Nc3cccc(C(=O)O)c3)C(=O)NC2=O)cc1 [SB-390765],0

# From article PMC5540273 (PLoS ONE, 2017)
